HT1080 IDH1KD tx: kills HT-1080 cells with IDH1 knockdown. Potency, µM (highest dose often 46.1 µM), for the others: top-dose activity, negative = toxicity, usual class: cytotoxic. 2% of 360,000 active. HT-1080 IDH1 knockdown viability, ATP luminescence, 48 h;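 also: 0% = DMSO wells and -100% = cell-free medium wells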
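Knockdown cells (IDH1KD HT-1080) received compounds 2 h after plating at 750 cells/well and were kept 48 h at 37 °C in 5% FBS RPMI. A CellTiter-Glo luminescence read gave % activity for curve fitting.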
DT40 TDP1 no CPT: qHTS for Inhibitors of human tyrosyl-DNA phosphodiesterase 1 (TDP1): qHTS in cells in absence of CPT | DT40 Tdp1-/- hTDP1 cells, no CPT, ATP luminescence, 48 h | Potency, µM (highest dose often 46.2 µM), without a hit: top-dose activity change, negative = growth inhibition, hits mostly inhibitors | 15% of 420,000 active; also: % is scaled to controls: 0 for no effect and ±100 for the full control effect; nearly all actives have a fitted effect of over 55% in size
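Seeded 400 DT40-hTDP1 cells/well (vehicle DMSO, no 20 nM CPT); pinned compounds; ≥48 hr at 37 °C; CellTiter-Glo luminescence as viability measure.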
TGFb inhibitor: TGF-b pathway inhibition; 1.2% of 410,000 active; Potency, µM (series often up to 46.1 µM), without a hit: top-dose activity, negative = inhibition, usual class: inhibitors; HepG2 CAGA-GFP TGF-b/SMAD3 reporter, GFP fluorescence, 18 h; TGF-beta stimulated, 500 pg/mL final; also: % is scaled to controls: 0 for no effect and ±100 for the full control effect; nearly all actives have a fitted effect of over 65% in size
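First, reporter cells (HEPG2 CAGA-GFP) rested 2 h at 37 degrees C. Next, compounds were pinned in and TGF-beta added to 500 pg/mL final. After 18 h, GFP was imaged per cell and summed per well.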
DT40 TDP1 CPT: growth inhibition of DT40 Tdp1-/-;hTDP1 cells with camptothecin (screen for TDP1 inhibitors); chicken DT40 Tdp1-/-;hTDP1 cells + 20 nM CPT, ATP luminescence, 48 h; Potency, µM (top dose mostly 46.2 µM), for inactives: at the highest dose activity change, negative = growth inhibition, hits mostly inhibitors; 12% of 420,000 active; also: % is scaled to controls: 0 for no effect and ±100 for the full control effect; nearly all actives have a fitted effect of over 55% in size
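Cell growth measured by CellTiter-Glo luminescence after a minimum 48 h, 37 C compound exposure with 20 nM CPT in Tdp1-knockout DT40 cells stably expressing hTDP1, seeded 400/well; qHTS titration format.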
HT1080NT lethal: kills 2HG-producing HT-1080-NT fibrosarcoma cells | 1.6% of 360,000 active | Potency, µM (titrated, usually from 46.1 µM), for the others: top-dose activity, negative = less viability, most hits filed as cytotoxic | HT-1080-NT fibrosarcoma viability, CellTiter-Glo ATP luminescence, 48 h;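 also: NT is the 2HG producing partner of a matched IDH1 knockdown line; 0% = DMSO-treated cells and -100% = media-only wells without cells; nearly all actives have a fitted effect of over 55% in size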
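HT-1080-NT; 750 cells/well; 5% FBS RPMI; 48 h compound, 37 degrees C; CellTiter-Glo luminescence; curve fitting and curve-class assignment.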
HepG2 viability: HepG2 cytotoxicity, counter-screen for TGF-b inhibitors | HepG2 CAGA-GFP viability, ATP luminescence, 18 h | Potency, µM (series often up to 46.1 µM), inactives show at the top dose activity change, negative = cytotoxicity, most hits filed as cytotoxic | 0.76% of 410,000 active | AID 588856
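HepG2 CAGA-GFP cells (1000/well, DMEM with 1% FBS) received compound, then TGF-beta at 500 pg/mL final, and were incubated 18 hours at 37 degrees C. Viability was read by CellTiter-Glo luminescence. Media-only wells were set as complete cell-killing and DMSO as no toxicity.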
Active calls of the source: *; ? = inconclusive; · = no result given; [ ] = remark or other dose. Shown are actives, neighbours in structure and some others; about 17% of the full set was active somewhere. Calls follow the shape of the dose curve; as a rule, active = well fitted curve in the direction sought with a large enough effect; inconclusive = small, poorly fitted or top-dose-only effect, or another doubt; inactive = no such curve, though single readings can be large; an effect the other way counts as inactive or inconclusive. Potency is read from the fitted curve at half-maximal effect.

SMILES | HT1080 IDH1KD tx | DT40 TDP1 no CPT | TGFb inhibitor | DT40 TDP1 CPT | HT1080NT lethal | HepG2 viability
CC[C@@]1(C(=O)OC)N[C@H](CN(C)C(=O)Nc2ccc(C)cc2)[C@@H]2C(=O)N(Cc3ccccc3)C(=O)[C@@H]21 | -5.2% | ? | -59.3% | 29.1µM* | -3.6% | -11.6%
COc1ccc2nc(C)cc(Nc3ccccc3OC)c2c1 | -10.1% | ? | -6.0% | ? | -4.8% | -46.3%
COc1ccc(CC(=O)N2CCc3cc(OC)c(OC)cc3C2COc2cc(C)cc(C)c2)cc1OC (stereo not drawn) | · | 18.4µM* | 14.1µM* | 18.4µM* | · | -17.9%
COc1ccc(-c2cn3ccccc3n2)cc1OC | ? | ? | -20.4% | ? | ? | -55.6%
Nc1nonc1NC(=O)CSc1nc2ccccc2s1 | 8.0% | -11.6% | 6.5% | -4.1% | 0.0% | 13.4%
CC(C)(C)CC(C)(C)n1nnnc1N | 11.0% | 13.6% | 0.0% | 19.8% | ? | 5.3%
CCc1ccc(CNC(=O)c2ccc(CSc3nc4ccncc4n3Cc3ccccc3)cc2)cc1 | · | 23.1µM* | ? | 16.4µM* | · | -26.0%
CC(C)(C)OC(=O)[C@H](Cc1ccccc1)NC(=O)c1[nH]cnc1C(=O)Nc1ccc(Cl)cc1 | ? | ? | ? | ? | ? | 15.8µM*
Cc1nc(N/N=C/c2ccc(O)cc2O)cc(N2CCOCC2)n1 | 4.11µM* | ? | 38.2% | ? | ? | -38.8%
O=C(CCc1nc2cccnc2n1Cc1cccs1)Nc1cccc(Cl)c1 | · | ? | ? | 16.4µM* | · | -18.7%
C/C=C\C=C\C(=O)N1CC2(CC(c3cccc(NC(=O)CC(c4ccccc4)c4ccccc4)c3)=NO2)C[C@H]1C(N)=O (stereo partly drawn) | -4.8% | 18.4µM* | ? | ? | -8.4% | -0.1%
CCOC(=O)C1CCN(C(=O)c2ccc3c(=O)n4c(nc3c2)CCCCC4)CC1 | 15.8% | -2.9% | ? | -5.4% | 9.2% | 6.4%
CC[C@@]12C(=O)N(c3ccc(C)cc3)C(=O)N1[C@H](c1ccc(Br)cc1)[C@@H]1C(=O)N(C(C)(C)C)C(=O)[C@@H]12 | -6.0% | ? | ? | 7.31µM* | -14.9% | -1.7%
COC(=O)c1c(C)[nH]c(C(=O)OC(C)C(=O)N(C)C2CCCCC2)c1C (stereo not drawn) | -2.8% | 16.4µM* | -2.3% | ? | 3.6% | -2.7%
COC(=O)c1ccccc1NC(=O)CCCn1c(C)c2cnn(-c3ccccc3)c(=O)c2c1C | · | -16.8% | ? | -21.5% | · | -16.9%
Cc1ccc2nc(C)cc(NCCO)c2c1 | 0.2% | ? | 0.9% | 8.1% | 0.7% | -3.7%
COc1cc(CCC(=O)N2CCN(S(=O)(=O)c3ccc(C)cc3)CC2)cc(OC)c1OC | -8.6% | ? | 7.3% | -7.0% | -8.6% | -25.8%
O=C(NCC(=O)N1CC(O)CC1C(=O)N1CC(O)CC1C(=O)OCc1ccccc1)OCc1ccccc1 (stereo not drawn) | 4.4% | 10.5% | 1.7% | 6.2% | -0.2% | 1.6%
Cc1cnc(C(=O)NCc2ccc(Cl)cc2Cl)cn1 | -21.0% | -27.8% | 1.4% | -1.8% | -14.5% | 9.9%
CC(C)(C)OC(=O)N1CCC(c2c(C(=O)N3CCN(c4ccccn4)CC3)cnn2-c2cccc(F)c2)CC1 | · | 16.4µM* | 0.0% | 18.4µM* | · | 4.7%
CC(C)CC(=O)OCc1cn(-c2ccccc2)nn1 | 2.8% | 6.9% | 34.4% | 0.7% | 5.5% | -9.8%
CCC(=O)NC(=S)Nc1ccc(NC(=O)COc2ccc([N+](=O)[O-])cc2)cc1 | -5.4% | 23.1µM* | ? | ? | -9.4% | -26.0%
COc1ccc(-c2nn(-c3ccccc3)cc2C(=O)n2nnc3ccccc32)cc1 | -1.9% | -43.6% | 3.8% | 20.6µM* | -0.1% | -23.1%
OC1(CN2CCOCC2)C2CN3CCN(C2)CC1(c1ccccc1)C3 (stereo not drawn) | 1.9% | ? | -19.6% | 29.1µM* | -3.7% | -5.0%
CN1CCN(c2ccc([N+](=O)[O-])cc2NC(=O)c2cccs2)CC1 | -22.2% | 23.1µM* | -2.0% | ? | -23.6% | 27.3%
SMILES | HT1080 IDH1KD tx | DT40 TDP1 no CPT | TGFb inhibitor | DT40 TDP1 CPT | HT1080NT lethal | HepG2 viability
Oc1ccc(Cl)cc1-c1cc(-c2cccc(Br)c2)n[nH]1 | -28.1% | 18.4µM* | -28.8% | 16.4µM* | -24.1% | -23.2%
COCOCCn1cc(CN2CCS(=O)(=O)N(Cc3ccc(-c4ccncc4)cc3)C(CC(C)C)C2=O)nn1 (stereo not drawn) | 0.3% | ? | 0.1% | 23.1µM* | 0.9% | -19.0%
CNC(=O)/C(C#N)=C/c1c(N2CCN(c3cccc(Cl)c3)CC2)nc2c(C)cccn2c1=O | 0.3% | 11.6µM* | -14.6% | ? | 15.2% | -25.1%
COc1cc(C=O)cc(OC)c1OS(=O)(=O)c1ccc(NC(C)=O)cc1 | 5.4% | ? | -25.5% | ? | 4.7% | -25.7%
COc1ccc(N(Cc2cccs2)C(=O)COc2cc(C)c(Cl)c(C)c2)cc1 | · | ? | 15.8µM* | ? | · | -28.3%
Oc1cccc(/C=N/Nc2cc(N3CCOCC3)nc(N3CCOCC3)n2)c1 | 3.3% | 14.6µM* | 4.8% | 16.4µM* | -3.0% | -57.9%
Cn1c(CCNC(=O)c2ccco2)nc2cc(NC(=O)c3ccco3)ccc21 | 0.8% | -25.0% | 20.4% | ? | 3.0% | -2.0%
CCN(c1ccccc1)S(=O)(=O)c1cc(NC(=O)Nc2ccccc2C#N)ccc1Cl | -22.1% | ? | -19.5% | -23.5% | -10.6% | 4.3%
O=C(CSc1nnnn1-c1ccccc1)Nc1ncc2c(n1)CC(c1ccccc1)CC2=O (stereo not drawn) | 0.5% | ? | 1.7% | 15.8µM* | 4.0% | 10.1%
Cc1ccc(NC2=C(CC(=O)O)C(c3ccc(F)cc3)N(c3ccc(C)cc3)C2=O)cc1 (stereo not drawn) | · | ? | ? | -22.2% | · | -44.8%
Cc1nn(C)c(C)c1S(=O)(=O)N(CC(=O)NCCc1ccc(Cl)cc1)c1ccc(C(C)C)cc1 | · | 14.6µM* | 0.7% | 16.4µM* | · | -0.9%
CCOC(=O)[C@]12CCCC=C1N(Cc1ccco1)C(=O)[C@H](CC(=O)NCCc1ccccc1OC)C2 | 0.5% | ? | · | ? | 0.7% | ·
COc1ccc(N2CCN(S(=O)(=O)CCNC(=O)/C=C/c3ccccc3)CC2)cc1 | -0.5% | -16.1% | 0.0% | 1.3% | 3.1% | 0.9%
Cc1cc(CN2CCOCC2)c(O)c(C2(C)CCCCC2)c1 | ? | ? | ? | -20.5% | -27.9% | -40.4%
CCCN1C(=O)CN(C2CCCCC2)C(=O)C1c1ccc(OC)c(OC)c1 (stereo not drawn) | · | -15.2% | -27.0% | -19.4% | · | -9.1%
CCC(c1nnnn1C(C)(C)C)N1CCN(C/C=C/c2ccccc2)CC1 (stereo not drawn) | 9.7% | ? | -4.0% | ? | 0.4% | -14.3%
Nc1c(-c2nc(-c3ccncc3)no2)nnn1CC(=O)Nc1ccccc1 | · | ? | · | ? | · | -3.3%
COc1ccc(CC(N)c2csc(Nc3cnccn3)n2)cc1 (stereo not drawn) | -28.9% | ? | 1.2% | ? | -12.6% | -14.4%
CCN(CC)C(=O)CSc1nc2ccccc2c(=O)n1CCC(=O)NCCc1ccc(OC)c(OC)c1 | 13.2% | -25.9% | 14.0% | -14.0% | 7.8% | 14.3%

Compound activity: PubChem, National Center for Advancing Translational Sciences (NCATS)
